Screening data from PubChem BioAssay.
Compounds with a hit are over-represented: about 2.6% of the library has one in this group of screens.
Myc binder: binders of human c-Myc. P01106. small molecule microarray, His-c-Myc binding, anti-His fluorescence. calls only. 1.5% of 17,000 active. AID 624141;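 active = spot fluorescence over background with P-value below 7% in all four replicate spots, showing protein binding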;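 note: score is binary with 100 for all four spots passing and 0 otherwise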
Target sequence (P01106 whole entry, looked up): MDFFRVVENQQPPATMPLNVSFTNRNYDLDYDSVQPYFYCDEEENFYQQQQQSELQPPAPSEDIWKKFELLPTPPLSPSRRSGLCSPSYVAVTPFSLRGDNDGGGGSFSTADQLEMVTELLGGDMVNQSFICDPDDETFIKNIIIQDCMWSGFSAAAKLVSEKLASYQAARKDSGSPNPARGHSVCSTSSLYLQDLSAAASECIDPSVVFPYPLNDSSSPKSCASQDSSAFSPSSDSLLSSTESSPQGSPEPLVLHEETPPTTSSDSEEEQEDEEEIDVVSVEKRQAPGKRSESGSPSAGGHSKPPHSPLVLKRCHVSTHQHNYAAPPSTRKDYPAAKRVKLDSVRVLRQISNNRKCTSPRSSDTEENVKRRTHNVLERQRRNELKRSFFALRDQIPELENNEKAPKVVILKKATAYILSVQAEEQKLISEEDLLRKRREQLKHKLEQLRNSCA
mut p53 SMM: binds human mutant p53 on microarray; small molecule microarray binding, anti-GST fluorescence; calls only; 0.4% of 17,000 active; AID 624136;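 active = compounds whose four printed spots each glow above background more than chance allows, each with a p-value under 7%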
NFkB binder: NF-kappa-B p105 (human) binding | Small molecule microarray, anti-His fluorescence binding | calls only | 1.3% of 17,000 active | AID 624139;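 active = spot fluorescence over background significantly raised, with a chance value under 7% in all four replicate spots of the compound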;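 note: probe protein is his-tagged human p50 processed subunit at 1 µg/ml; raw spot fluorescence signals with no normalization applied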
STAT3 binder: binds human STAT3 on microarray; 0.2% of 17,000 active; Small molecule microarray, His-STAT3 binding, anti-His fluorescence; calls only; AID 624138;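 active = compounds whose four printed spots each show fluorescence over background unusually high for their array block, chance value under 7%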
p53 PUMA act: re-activators of the mutant p53 pathway; SW480 PUMA-promoter luciferase, p53 mutant reactivation; activation, % at 9.98 µM; 1.5% of 28,000 active; AID 624151; in the data active = activation above about 52%
Numbers without * were called inactive.

Results for Cc1ccccc1OCC(=O)Nc1cccc(NC(=O)C(C)C)c1 ?
p53 PUMA act: 62*

Results for C[C@@H]1CN([C@@H](C)CO)C(=O)c2cccc(NC(=O)Nc3ccc(C(F)(F)F)cc3)c2O[C@H]1CN(C)S(=O)(=O)c1cn(C)cn1 ?
Myc binder: active; mut p53 SMM: inactive; NFkB binder: active; STAT3 binder: inactive; p53 PUMA act: 20

How did O=C(CN1C(=O)CN(c2ccccc2)C1=O)Nc1ccccc1[N+](=O)[O-] do in these assays?
p53 PUMA act: -21

How did COc1ccc(CN(C)C[C@@H]2Oc3ccc(NC(=O)Cc4ccccc4)cc3CC(=O)N([C@H](C)CO)C[C@H]2C)cc1 do in these assays?
Myc binder: inactive; mut p53 SMM: inactive; NFkB binder: inactive; STAT3 binder: inactive; p53 PUMA act: 14

What do the screens show for `O=C1O[C@H](c2ccccc2)[C@H](c2ccccc2)N2[C@H]1[C@@H](C(=O)N1CCCCCCC1)[C@]1(C(=O)Nc3ccc(C#CC4=CCCCC4)cc31)[C@H]2c1ccccc1OCCO`?
Myc binder: active; mut p53 SMM: active; NFkB binder: active; STAT3 binder: inactive

What do the screens show for `CN(C)c1c(F)cc(C(=O)NC(=O)NC2=NCCS2)cc1F`?
p53 PUMA act: 61*

Results for CC(=O)Cc1ccccc1OCC(=O)O ?
Myc binder: active; mut p53 SMM: inactive; NFkB binder: active; STAT3 binder: inactive; p53 PUMA act: 8

How did COC(=O)C(CC#Cc1ccc2c(c1)[C@]1(C(=O)N2)[C@H](c2ccc(O)cc2)N2[C@H](c3ccccc3)[C@H](c3ccccc3)OC(=O)[C@H]2[C@@H]1C(=O)N1CCN(c2ncccn2)CC1)C(=O)OC do in these assays?
Myc binder: inactive; mut p53 SMM: inactive; NFkB binder: inactive; STAT3 binder: inactive

How did COCC#Cc1cnc2c(c1)C(=O)N([C@@H](C)CO)C[C@H](C)[C@H](CN(C)C(=O)CN1CCOCC1)O2 do in these assays?
p53 PUMA act: -1

Results for O=[N+]([O-])c1ccc2nc(CSc3nc4ccccc4[nH]3)[nH]c2c1 ?
Myc binder: inactive; mut p53 SMM: inactive; NFkB binder: inactive; STAT3 binder: inactive; p53 PUMA act: -2

How did C[C@@H]1CCCCO[C@@H](CN(C)S(=O)(=O)c2ccc(F)cc2)[C@@H](C)CN([C@H](C)CO)C(=O)c2cc(NC(=O)C3CCCCC3)ccc2O1 do in these assays?
p53 PUMA act: 2

What do the screens show for `COc1ccccc1/C=C/C(=O)N1CCCC(c2ccccc2)C1` (stereo unspecified)?
p53 PUMA act: 101*

Results for CC(C)NC(=O)Nc1cccc2c1O[C@H](CN(C)S(=O)(=O)c1cn(C)cn1)[C@H](C)CN([C@H](C)CO)C2=O ?
p53 PUMA act: 4

What do the screens show for `COc1ccc(C(=O)Nc2sc3c(c2C(=O)Nc2cccc(OC)c2)CCC3)cc1`?
p53 PUMA act: 71*

What do the screens show for `C[C@@H]1CCCCO[C@@H](CN(C)C(=O)CCC(F)(F)F)[C@H](C)CN([C@@H](C)CO)C(=O)c2cc(NC(=O)CCC(F)(F)F)ccc2O1`?
Myc binder: active; mut p53 SMM: inactive; NFkB binder: active; STAT3 binder: inactive; p53 PUMA act: -6

Results for Cc1cc(=O)oc2cc(NC(=S)NCc3cccnc3)ccc12 ?
p53 PUMA act: 75*

Results for COc1ccc(OCC(=O)Nc2ccc3oc(-c4cccc(Br)c4)nc3c2)cc1 ?
p53 PUMA act: 43

Results for O=C(COc1ccccc1)Nc1cccc(-c2nc3c(ccc4ccccc43)o2)c1 ?
Myc binder: inactive; mut p53 SMM: inactive; NFkB binder: inactive; STAT3 binder: inactive; p53 PUMA act: -1

What do the screens show for `Cc1noc(C)c1S(=O)(=O)Nc1ccc2c(c1)C(=O)N([C@@H](C)CO)C[C@H](C)[C@H](CN(C)C(=O)CCC(F)(F)F)OCCCC[C@H](C)O2`?
Myc binder: inactive; mut p53 SMM: inactive; NFkB binder: inactive; STAT3 binder: inactive; p53 PUMA act: 2

Results for COc1ccc2c(=O)cc(-c3ccccc3)oc2c1 ?
Myc binder: inactive; mut p53 SMM: inactive; NFkB binder: inactive; STAT3 binder: inactive; p53 PUMA act: 81*

How did COC(=O)Nc1nc2ccc(SC(C)C)cc2[nH]1 do in these assays?
Myc binder: inactive; mut p53 SMM: inactive; NFkB binder: inactive; STAT3 binder: inactive; p53 PUMA act: -16

What do the screens show for `C[C@H](CO)N1C[C@H](C)[C@H](CN(C)Cc2ccccc2)OCCCC[C@H](C)Oc2ccc(NS(=O)(=O)c3ccccc3)cc2C1=O`?
Myc binder: inactive; mut p53 SMM: active; NFkB binder: inactive; STAT3 binder: inactive; p53 PUMA act: 1

What do the screens show for `C[C@@H]1CCCCO[C@H](CN(C)C(=O)CCC(F)(F)F)[C@H](C)CN([C@@H](C)CO)C(=O)c2cc(NC(=O)CCC(F)(F)F)ccc2O1`?
Myc binder: inactive; mut p53 SMM: inactive; NFkB binder: active; STAT3 binder: inactive; p53 PUMA act: -4

What do the screens show for `Cc1ccc2c(c1)c1nc3ccccc3nc1n2CCN1CCOCC1`?
Myc binder: active; mut p53 SMM: inactive; NFkB binder: inactive; STAT3 binder: inactive; p53 PUMA act: -17

Results for CN(c1ccc(OCC(=O)O)cc1)S(=O)(=O)c1ccc(F)cc1 ?
Myc binder: inactive; mut p53 SMM: inactive; NFkB binder: active; STAT3 binder: inactive; p53 PUMA act: -1

What do the screens show for `COc1ccc(S(=O)(=O)N(C)CC(=O)O)cc1C`?
p53 PUMA act: 12

How did C[C@H](CO)N1C[C@H](C)[C@H](CN(C)C(=O)Nc2ccc(C(F)(F)F)cc2)OCCCC[C@H](C)Oc2ccc(NS(C)(=O)=O)cc2C1=O do in these assays?
Myc binder: inactive; mut p53 SMM: inactive; NFkB binder: inactive; STAT3 binder: inactive; p53 PUMA act: 10

Results for Cc1ccnc(SCC(=O)Nc2ccc(Cl)cc2Cl)n1 ?
p53 PUMA act: 52*

Results for C/C=C/c1cnc2c(c1)C(=O)N([C@H](C)CO)C[C@H](C)[C@H](CN(C)C(=O)Cc1cccnc1)O2 ?
p53 PUMA act: 7

How did COc1ccc(NC(=O)N(C)C[C@@H]2Oc3ccc(NS(=O)(=O)c4ccccc4)cc3C(=O)N([C@H](C)CO)C[C@H]2C)cc1 do in these assays?
Myc binder: inactive; mut p53 SMM: inactive; NFkB binder: inactive; STAT3 binder: inactive; p53 PUMA act: 7

Results for O=C(NCc1ccco1)C1CCCN(S(=O)(=O)c2ccc(Cl)cc2)C1 (stereo unspecified) ?
p53 PUMA act: -7
